Measured values taken from PubChem BioAssay (NCATS).
Records with an inconclusive call do not appear. Activity calls are given as the source filed them. Unless noted, the call rests on the fitted dose curve; in most records, active means well fitted curve in the direction sought with a large enough effect; inconclusive means small, poorly fitted or top-dose-only effect, or another doubt; inactive means no such curve, though single readings can be large; an effect the other way counts as inactive or inconclusive.

What was measured:
[1] = target: Atrial natriuretic peptide receptor 1 (Homo sapiens) (UniProt P16066); test: Natriuretic polypeptide receptor (hNpr1) antagonism - Pilot screen (AID 1347049; calls by dose curve;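 further: agonist-evoked cGMP luminescence read 20 min after hNppA addition; series mostly up to about 58 µM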)
Method in brief: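 HEK293 cells co-expressing hNpr1 and the GloSensor pGS-40F cGMP luciferase sensor were preloaded with 2% GloSensor reagent for 2 h. Compounds were added for 30 min at room temperature, then cells were stimulated with 0.1 nM hNppA for 20 min before luminescence readout.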

[2] = target: Atrial natriuretic peptide receptor 2 (Homo sapiens) (UniProt P20594); test: Natriuretic polypeptide receptor (hNpr2) antagonism - Pilot subtype selectivity assay (AID 1347050; calls by dose curve)
Method in brief: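 cGMP-sensor HEK293/hNpr2 cells; 2% GloSensor reagent 2 h RT; compounds 30 min; baseline luminescence read; 1 nM hNppC agonist 20 min RT; final luminescence read by CCD camera. Antagonism = reduced post-agonist signal.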

[3] = NS1 protein of Zika virus - qHTS assay to identify small molecule inhibitors in human HEK 293 cells (AID 1347053); further: series mostly up to about 46 µM; nearly all actives have a fitted effect of over 55% in size
Method in brief: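 Inhibition of NS1 expression was scored in HEK 293 cells given compound 1 h ahead of MR766 virus (MOI = 0.5). Following 24 h at 37 C, two anti-NS1 antibodies generated a TR-FRET signal, scaled between uninfected and infected controls.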

[4] = target: Parathyroid hormone/parathyroid hormone-related peptide receptor (Homo sapiens) (UniProt Q03431); test: qHTS for PTHR1 Agonists: Optimization Screen against the NCGC LOPAC library (AID 1347079);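 further: GloSensor cAMP luminescence in HEK-293 GP2 cells expressing human PTHR1 with IBMX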
Method in brief: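 Compounds were tested across a qHTS titration. PTHR1-expressing GP2 cells report cAMP rises via GloSensor luminescence after 1 hr compound exposure at 37C with IBMX present.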

[5] = qHTS of pediatric cancer cell lines to identify multiple opportunities for drug repurposing: Primary screen for TC32 cells (AID 1347089); further: nearly all actives have a fitted effect of over 60% in size
Method in brief: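 TC32 cells, 500-1,000/well in growth medium, compound-treated 48 h at 37 °C; viability from CellTiter-Glo luminescence. Primary screen: MIPE 11-point (0.78 nM–46 µM final), NPC 8-point (0.59 nM–46 µM final); confirmatory at 11-point dilutions.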

[6] = qHTS of pediatric cancer cell lines to identify multiple opportunities for drug repurposing: Primary screen for SJ-GBM2 cells (AID 1347091); further: potency means the concentration at half of the fitted maximal effect
Method in brief: (§1)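 Eight- or eleven-point concentration series, 48 h treatment at 37 degrees C in growth media; readout CellTiter-Glo luminescence. Potency and efficacy were taken from the concentration-response curves.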

[7] = qHTS of pediatric cancer cell lines to identify multiple opportunities for drug repurposing: Primary screen for A673 cells (AID 1347092); further: nearly all actives have a fitted effect of over 45% in size; further: potency means the concentration at half of the fitted maximal effect
Method in brief: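 A673 cells (500-1,000 cells/well) were treated 48 hours at 37 degrees C with compounds at 11-point (0.78 nM to 46 µM) or 8-point (0.59 nM to 46 µM) dilutions. Viability read by CellTiter-Glo luminescence; concentration-response curves fitted.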

[8] = qHTS of pediatric cancer cell lines to identify multiple opportunities for drug repurposing: Primary screen for BT-37 cells (AID 1347094); further: potency means the concentration at half of the fitted maximal effect
Method in brief: (§2)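 Following a 5-hour attachment period, cells at 500-1,000/well received compounds and were cultured for 48 hours. CellTiter-Glo was added and luminescence read to estimate viable, metabolically active cells.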

[9] = qHTS of pediatric cancer cell lines to identify multiple opportunities for drug repurposing: Primary screen for NB-EBc1 cells (AID 1347095); further: potency means the concentration at half of the fitted maximal effect
Method in brief: as §2

[10] = qHTS of pediatric cancer cell lines to identify multiple opportunities for drug repurposing: Primary screen for U-2 OS cells (AID 1347096); further: nearly all actives have a fitted effect of over 50% in size; further: potency means the concentration at half of the fitted maximal effect
Method in brief: (§3)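 Cells (500-1,000/well) in growth media were settled 5 h at 37 degrees C, then given compounds for 48 h. Viability was read as CellTiter-Glo luminescence. Primary runs used MIPE at 11 points (0.78 nM-46 µM) and NPC at 8 points (0.59 nM-46 µM); follow-ups used 11 points.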

[11] = qHTS of pediatric cancer cell lines to identify multiple opportunities for drug repurposing: Primary screen for SK-N-SH cells (AID 1347098); further: nearly all actives have a fitted effect of over 65% in size; further: potency means the concentration at half of the fitted maximal effect
Method in brief: (§4)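 Cells (500-1,000/well) rested 5 h, then received compounds for 48 h; metabolically active cells were measured by CellTiter-Glo luminescence. Final concentrations spanned up to 46 µM (MIPE, 11-point) or 0.59 nM-46 µM (NPC, 8-point) in primary screens, 11-point in follow-ups.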

[12] = qHTS of pediatric cancer cell lines to identify multiple opportunities for drug repurposing: Primary screen for NB1643 cells (AID 1347099); further: nearly all actives have a fitted effect of over 50% in size; further: potency means the concentration at half of the fitted maximal effect
Method in brief: as §2

[13] = qHTS of pediatric cancer cell lines to identify multiple opportunities for drug repurposing: Primary screen for LAN-5 cells (AID 1347100); further: potency means the concentration at half of the fitted maximal effect
Method in brief: as §3

[14] = qHTS of pediatric cancer cell lines to identify multiple opportunities for drug repurposing: Primary screen for Rh18 cells (AID 1347102); further: nearly all actives have a fitted effect of over 65% in size; further: potency means the concentration at half of the fitted maximal effect
Method in brief: as §3

[15] = target: T1, Tyrosine-protein phosphatase non-receptor type substrate 1 (Homo sapiens) + Leukocyte surface antigen CD47 (Homo sapiens) (UniProt P78324+Q08722); test: CD47-SIRPalpha protein protein interaction - LANCE assay qHTS validation (AID 1347057; active means well fitted curve in the direction sought with a large enough effect in the signal ratio, with a control signal flat, not every such curve was filed as active; the % refers to the signal ratio; further: series mostly up to about 38 µM)
Method in brief: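 First, His-tagged CD47 and Eu-labelled anti-His antibody met the compound for 30 min; next, site-specifically biotinylated SIRPalpha was added for 30 min; finally streptavidin-APC was added before reading the TR-FRET ratio.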

[16] = target: T1, Tyrosine-protein phosphatase non-receptor type substrate 1 (Homo sapiens) + Leukocyte surface antigen CD47 (Homo sapiens); test: CD47-SIRPalpha protein protein interaction - HTRF assay qHTS validation (AID 1347058; active means well fitted curve in the direction sought with a large enough effect in the signal ratio, not every such curve was filed as active; the % refers to the signal ratio;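 further: recombinant soluble extracellular CD47 with His tag and biotinylated SIRPalpha domains; series mostly up to about 38 µM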)
Method in brief: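 TR-FRET read (Ch1/Ch2 ratio) of soluble extracellular CD47 and Avi-biotinylated SIRPalpha domains in PBS pH 7.4 with 0.05% IGEPAL; 7-point compound titration. Sequential 30 min room-temperature steps; non-biotinylated SIRPalpha as control inhibitor.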

[17] = qHTS of pediatric cancer cell lines to identify multiple opportunities for drug repurposing: Primary screen for DAOY cells (AID 1347090); further: nearly all actives have a fitted effect of over 55% in size; further: potency means the concentration at half of the fitted maximal effect
Method in brief: as §1

[18] = qHTS of pediatric cancer cell lines to identify multiple opportunities for drug repurposing: Primary screen for SK-N-MC cells (AID 1347093); further: potency means the concentration at half of the fitted maximal effect
Method in brief: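 Metabolically active cells were quantified by ATP-dependent luminescence (CellTiter-Glo, 15 min at room temperature) following 48 h treatment. Cells had been plated at 500-1,000 per well and settled for 5 h beforehand.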

[19] = qHTS of pediatric cancer cell lines to identify multiple opportunities for drug repurposing: Primary screen for BT-12 cells (AID 1347101); further: nearly all actives have a fitted effect of over 25% in size; further: potency means the concentration at half of the fitted maximal effect
Method in brief: as §4

[20] = qHTS of pediatric cancer cell lines to identify multiple opportunities for drug repurposing: Primary screen for Saos-2 cells (AID 1347097); further: nearly all actives have a fitted effect of over 40% in size; further: potency means the concentration at half of the fitted maximal effect
Method in brief: as §2

Measured: Potency

Parathyroid hormone/parathyroid hormone-related peptide receptor (Homo sapiens), sequence (Q03431 whole entry, looked up): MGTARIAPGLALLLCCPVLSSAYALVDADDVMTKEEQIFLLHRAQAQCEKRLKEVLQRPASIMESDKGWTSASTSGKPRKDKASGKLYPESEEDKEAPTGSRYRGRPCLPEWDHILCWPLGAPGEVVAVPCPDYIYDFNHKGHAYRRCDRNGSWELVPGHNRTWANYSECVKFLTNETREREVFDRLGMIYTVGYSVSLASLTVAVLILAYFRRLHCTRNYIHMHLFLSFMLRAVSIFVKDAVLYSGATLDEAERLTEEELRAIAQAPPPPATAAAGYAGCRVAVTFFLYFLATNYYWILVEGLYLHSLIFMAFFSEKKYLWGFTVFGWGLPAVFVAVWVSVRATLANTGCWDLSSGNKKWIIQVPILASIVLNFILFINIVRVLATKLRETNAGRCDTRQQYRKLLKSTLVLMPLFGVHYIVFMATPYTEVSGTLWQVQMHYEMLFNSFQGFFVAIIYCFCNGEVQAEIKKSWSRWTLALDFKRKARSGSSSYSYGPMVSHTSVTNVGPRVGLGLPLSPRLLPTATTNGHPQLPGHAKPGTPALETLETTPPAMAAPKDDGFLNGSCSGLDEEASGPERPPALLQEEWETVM
Atrial natriuretic peptide receptor 2 (Homo sapiens), sequence (P20594 whole entry, looked up): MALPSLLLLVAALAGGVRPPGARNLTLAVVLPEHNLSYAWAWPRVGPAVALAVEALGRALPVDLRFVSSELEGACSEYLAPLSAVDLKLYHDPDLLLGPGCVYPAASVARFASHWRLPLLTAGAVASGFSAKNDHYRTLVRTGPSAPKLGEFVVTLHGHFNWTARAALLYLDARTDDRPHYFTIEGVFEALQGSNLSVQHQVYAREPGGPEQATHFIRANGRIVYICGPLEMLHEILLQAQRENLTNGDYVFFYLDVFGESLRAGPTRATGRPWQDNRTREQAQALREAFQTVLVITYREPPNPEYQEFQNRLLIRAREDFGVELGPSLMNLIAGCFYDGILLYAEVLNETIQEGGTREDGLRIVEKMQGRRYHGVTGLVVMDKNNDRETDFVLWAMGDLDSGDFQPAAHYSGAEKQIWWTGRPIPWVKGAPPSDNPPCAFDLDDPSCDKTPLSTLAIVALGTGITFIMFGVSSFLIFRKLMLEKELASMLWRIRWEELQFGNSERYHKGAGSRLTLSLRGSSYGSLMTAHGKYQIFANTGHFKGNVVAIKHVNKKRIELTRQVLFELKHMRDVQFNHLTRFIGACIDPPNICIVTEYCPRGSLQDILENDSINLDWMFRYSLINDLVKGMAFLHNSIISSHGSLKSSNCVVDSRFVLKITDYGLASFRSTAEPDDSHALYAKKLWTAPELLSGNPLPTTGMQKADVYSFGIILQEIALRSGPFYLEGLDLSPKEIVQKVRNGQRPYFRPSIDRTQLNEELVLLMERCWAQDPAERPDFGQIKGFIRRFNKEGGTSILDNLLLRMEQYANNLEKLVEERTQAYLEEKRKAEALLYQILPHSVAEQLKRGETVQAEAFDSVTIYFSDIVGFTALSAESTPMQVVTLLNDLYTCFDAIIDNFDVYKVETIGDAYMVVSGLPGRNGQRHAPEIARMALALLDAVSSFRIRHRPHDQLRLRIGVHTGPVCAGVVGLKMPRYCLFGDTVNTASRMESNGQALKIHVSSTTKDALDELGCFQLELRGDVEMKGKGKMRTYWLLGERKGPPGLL
Atrial natriuretic peptide receptor 1 (Homo sapiens), sequence (P16066 whole entry, looked up): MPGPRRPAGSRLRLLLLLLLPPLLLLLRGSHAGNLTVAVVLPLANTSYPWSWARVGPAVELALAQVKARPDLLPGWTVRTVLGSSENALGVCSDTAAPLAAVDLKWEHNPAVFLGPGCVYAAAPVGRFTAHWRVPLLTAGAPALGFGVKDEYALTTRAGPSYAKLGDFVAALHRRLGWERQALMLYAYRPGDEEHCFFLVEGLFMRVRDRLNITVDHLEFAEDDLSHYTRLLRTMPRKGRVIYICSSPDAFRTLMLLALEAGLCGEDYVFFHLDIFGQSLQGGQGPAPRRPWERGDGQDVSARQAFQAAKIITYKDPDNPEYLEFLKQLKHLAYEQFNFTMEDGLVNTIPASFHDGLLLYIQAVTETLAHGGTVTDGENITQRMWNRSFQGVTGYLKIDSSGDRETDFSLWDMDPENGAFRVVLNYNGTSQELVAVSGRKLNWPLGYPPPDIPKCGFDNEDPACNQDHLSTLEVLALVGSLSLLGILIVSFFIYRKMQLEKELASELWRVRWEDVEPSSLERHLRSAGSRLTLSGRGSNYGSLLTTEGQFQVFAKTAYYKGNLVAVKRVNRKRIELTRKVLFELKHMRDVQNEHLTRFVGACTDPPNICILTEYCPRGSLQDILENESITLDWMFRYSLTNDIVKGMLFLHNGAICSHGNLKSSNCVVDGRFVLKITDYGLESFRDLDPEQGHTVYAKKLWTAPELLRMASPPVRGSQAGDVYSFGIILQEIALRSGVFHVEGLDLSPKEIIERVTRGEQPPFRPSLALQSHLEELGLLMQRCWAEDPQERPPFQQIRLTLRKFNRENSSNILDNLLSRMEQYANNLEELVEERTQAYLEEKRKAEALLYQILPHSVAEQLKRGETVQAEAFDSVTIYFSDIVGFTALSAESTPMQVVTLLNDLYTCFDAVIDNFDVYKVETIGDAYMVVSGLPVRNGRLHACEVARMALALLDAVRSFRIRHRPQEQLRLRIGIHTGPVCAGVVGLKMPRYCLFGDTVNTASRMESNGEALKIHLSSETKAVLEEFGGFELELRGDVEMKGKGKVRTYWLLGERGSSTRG
T1 sequence (P78324 whole entry, looked up): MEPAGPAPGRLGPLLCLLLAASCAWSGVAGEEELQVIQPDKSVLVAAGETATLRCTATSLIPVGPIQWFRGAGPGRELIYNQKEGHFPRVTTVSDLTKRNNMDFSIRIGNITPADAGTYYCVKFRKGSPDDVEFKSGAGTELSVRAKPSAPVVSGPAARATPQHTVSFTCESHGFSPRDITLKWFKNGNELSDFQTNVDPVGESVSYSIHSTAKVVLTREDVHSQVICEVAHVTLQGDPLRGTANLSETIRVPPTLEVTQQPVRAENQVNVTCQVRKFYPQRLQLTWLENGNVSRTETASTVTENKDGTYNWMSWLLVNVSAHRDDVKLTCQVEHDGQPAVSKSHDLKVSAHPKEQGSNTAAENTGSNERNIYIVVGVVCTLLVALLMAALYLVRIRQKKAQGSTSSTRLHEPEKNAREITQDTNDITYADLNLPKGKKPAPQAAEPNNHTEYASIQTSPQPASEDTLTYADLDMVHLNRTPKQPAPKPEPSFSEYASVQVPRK
T1 sequence (Q08722 whole entry, looked up): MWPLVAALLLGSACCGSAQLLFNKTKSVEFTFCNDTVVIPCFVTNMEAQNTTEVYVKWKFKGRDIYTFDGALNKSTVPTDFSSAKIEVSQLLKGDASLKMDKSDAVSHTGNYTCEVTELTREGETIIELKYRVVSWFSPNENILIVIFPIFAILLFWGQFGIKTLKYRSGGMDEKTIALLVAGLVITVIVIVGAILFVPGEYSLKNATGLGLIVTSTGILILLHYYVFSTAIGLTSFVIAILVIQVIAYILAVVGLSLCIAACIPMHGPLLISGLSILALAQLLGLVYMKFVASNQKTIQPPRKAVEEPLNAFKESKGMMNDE

CCCCC1C(=O)N(c2ccccc2)N(c2ccccc2)C1=O
not listed: [15] | [16] | [17] | [18] | [19] | [20]
inactive: all other assays above

CC(=O)N[C@@H](CS)C(=O)O
not listed: [20]
inactive: all other assays above

NC(N)=Nc1nc(CSCC/C(N)=N/S(N)(=O)=O)cs1
not listed: [3] | [9]
inactive: all other assays above

CC(C)OC(=O)C(C)(C)Oc1ccc(C(=O)c2ccc(Cl)cc2)cc1
active: [18] 20.9 µM
not listed: [3] | [6] | [8] | [9] | [12] | [15] | [16] | [19]
inactive: all other assays above

CN(C)CCC(c1ccccc1)c1ccccn1 (configuration not stated)
not listed: [5] | [9] | [19]
inactive: all other assays above

CC/C(=C(\c1ccccc1)c1ccc(OCCN(C)C)cc1)c1ccccc1
inactive: [1] | [2] | [4] | [17]
active: [18] 16.8 µM | [20] 21.1 µM | [11] 24.4 µM

COC(=O)[C@@H]1[C@H]2C[C@H]3c4[nH]c5ccccc5c4CCN3C[C@@H]2CC[C@@H]1O
not listed: [8] | [9] | [15] | [16] | [20]
inactive: all other assays above

O=C(NCCN1CCOCC1)c1ccc(Cl)cc1
not listed: [3]
inactive: all other assays above

NC1CCC(Nc2nc(Nc3ccc(C(=O)N4CCCCC4)cc3)c3ncn(-c4cccc(F)c4)c3n2)CC1 (configuration not stated)
not listed: [1] | [2] | [4] | [15] | [16]
inactive: all other assays above

COc1cc2ncnc(-n3nc(-c4ccccn4)nc3N)c2cc1OC
active: [17] 18.7 µM | [6] 14.8 µM | [7] 3.72 µM | [18] 4.69 µM | [9] 14.8 µM | [20] 4.69 µM | [12] 4.69 µM
inactive: [3] | [5] | [10]

CC(C)C(=O)Oc1ccc(CO)cc1[C@H](CCN(C(C)C)C(C)C)c1ccccc1
not listed: [1] | [2] | [4] | [12] | [15] | [16]
inactive: all other assays above

O=C(OCC#CCSc1nnc(-c2cccc3ccccc23)o1)c1cc2ccccc2s1
not listed: [1] | [2] | [4] | [9] | [11] | [15] | [16] | [19]
inactive: all other assays above

CC1(C)CCC(CN2CCN(c3ccc(C(=O)NS(=O)(=O)c4ccc(NCC5CCOCC5)c([N+](=O)[O-])c4)c(Oc4cnc5[nH]ccc5c4)c3)CC2)=C(c2ccc(Cl)cc2)C1
active: [17] 14.8 µM | [6] 2.96 µM | [7] 18.7 µM | [18] 0.0074 µM | [8] 27.3 µM | [9] 1.87 µM | [10] 18.7 µM | [12] 0.0418 µM | [13] 1.05 µM | [19] 30.6 µM | [14] 10.5 µM
inactive: [3] | [5]

Nc1ncnc2ccccc12
active: [17] 18.7 µM | [7] 23.5 µM
inactive: [3] | [5] | [6] | [8] | [9] | [10] | [20] | [13] | [19] | [14]

OC[C@@H](O)[C@H](O)[C@H](O)[C@@H](O)CO
not listed: [1] | [2] | [4] | [15] | [16]
inactive: all other assays above

N#C[C@H]1C[C@H]2C[C@@H]2N1C(=O)[C@@H](N)C12CC3CC(CC(O)(C3)C1)C2
active: [11] 24.1 µM
inactive: [3] | [5] | [17] | [6] | [7] | [8] | [10] | [19] | [14]
